Bioassay records (PubChem BioAssay)
Only a selection was taken, and hits are over-represented in it overall.
Shiga inhibitor – Shiga toxin inhibition. Vero cells, Shiga toxin protein synthesis inhibition reporter. inhibition, % at 38.7 µM. 9.2% of 290,000 active; in the data active means inhibition mostly above about 28%, no sharp cut-off; inactive means mostly below about 43%; further: 0% is about no effect
Tb PYK inh – T. brucei pyruvate kinase inhibition; TbPYK enzyme, Kinase-Glo Plus ATP luminescence, 45 min; AID 624173; Potency, µM (doses to about 76.8 µM), without a hit: at the highest dose activity, negative = inhibition, usual class: inhibitors; Q57TT1; 0.12% of 410,000 active; further: potency means the concentration at half of the fitted maximal effect; on the % scale 0 is the no-effect control and ±100 the full control effect; nearly all actives have a fitted effect of over 50% in size
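Activity of T. brucei pyruvate kinase was followed by Kinase-Glo Plus luminescence after the enzyme reacted 45 min at room temperature with 130 uM ADP (final) and substrate. Test compounds were added before ADP at multiple concentrations.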
CHX counter – affects cycloheximide protein synthesis inhibition readout, counter-screen; cell reporter, cycloheximide protein synthesis inhibition counterscreen; 12% of 300,000 active; max response, %; AID 2314; in the data active means max response mostly above about 13%, no sharp cut-off; inactive means mostly below about 14%; further: read at 38.3 µM for the half of the compounds with a filed dose; 0% is about no effect
LmPK inhibitor – LmPK (Leishmania mexicana) enzyme inhibition; Q27686; 0.37% of 290,000 active; purified LmPK, Kinase-Glo ATP luminescence, 1 h; AID 1721; Potency, µM (series often up to 57.5 µM), without a hit: at the highest dose activity change, negative = inhibition, most hits filed as inhibitors; further: potency means the concentration at half of the fitted maximal effect; on the % scale 0 is the no-effect control and ±100 the full control effect
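Pyruvate kinase activity monitored as ATP production (luciferase luminescence). Conditions: 0.1 nM enzyme, 0.5 mM PEP, 0.1 mM ADP, 1 h, RT; normalized against uninhibited and no-enzyme wells.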
Sm TGR block – inhibitors of Schistosoma mansoni thioredoxin glutathione reductase; Potency, µM (top dose mostly 114 µM), without a hit: at the top dose activity change, negative = inhibition, usual class: inhibitors; purified TGR, DTNB reduction, TNB absorbance 405 nm; Q962Y6; AID 485364; 3% of 360,000 active; further: potency means the concentration at half of the fitted maximal effect; on the % scale 0 is the no-effect control and ±100 the full control effect; nearly all actives have a fitted effect of over 60% in size
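First, TGR (20 nM dispensed) and NADPH were mixed with compound. Second, a 15 min room-temperature incubation followed. Third, further NADPH and then DTNB were added to start the reaction. Finally, TNB absorbance was monitored kinetically.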
Giardia FBPA inh – Giardia lamblia aldolase inhibition; A8B2U2; purified Giardia FBPA; Potency, µM (titrated, usually from 59.6 µM), for the others: at the highest dose activity, negative = inhibition, actives largely listed as inhibitors; 0.71% of 290,000 active; AID 2451; further: potency means the concentration at half of the fitted maximal effect; on the % scale 0 is the no-effect control and ±100 the full control effect; nearly all actives have a fitted effect of over 55% in size
Target sequence (A8B2U2 whole entry, looked up): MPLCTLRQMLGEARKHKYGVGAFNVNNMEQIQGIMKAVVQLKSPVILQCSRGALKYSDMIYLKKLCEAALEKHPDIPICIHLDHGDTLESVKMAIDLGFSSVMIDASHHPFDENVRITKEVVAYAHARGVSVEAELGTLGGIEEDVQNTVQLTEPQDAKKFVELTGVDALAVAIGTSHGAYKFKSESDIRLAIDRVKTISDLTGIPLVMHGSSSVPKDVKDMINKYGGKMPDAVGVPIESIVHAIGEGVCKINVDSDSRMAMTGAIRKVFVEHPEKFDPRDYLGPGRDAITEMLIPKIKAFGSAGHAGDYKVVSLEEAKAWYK
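Giardia FBPA (40 nM reagent) was preincubated 10 min at RT with compound (up to 57.5 uM final), then substrate plus GAPDH/TPI/NAD/arsenate coupling system with diaphorase/resazurin was added; resorufin fluorescence (525/598 nm) was read after 20 min.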
* = called active by the depositor; ? = inconclusive; . = no result shown; [ ] = remark or other dose. Unless noted, the call rests on the fitted dose curve; in most records, active means well fitted curve in the direction sought with a large enough effect; inconclusive means small, poorly fitted or top-dose-only effect, or another doubt; inactive means no such curve, though single readings can be large; an effect the other way counts as inactive or inconclusive.

SMILES	Shiga inhibitor	Tb PYK inh	CHX counter	LmPK inhibitor	Sm TGR block	Giardia FBPA inh
O=[N+]([O-])c1cccc(-c2ccc(SCc3cccnc3)nn2)c1	52.2	-0.3%	44.1*	1.0%	0.2%	-5.9%
O=c1[nH]c(COc2ccc(Cl)cc2Br)nc2ccccc12	126.5*	2.6%	50.7*	2.0%	-17.5%	.
O=C(Nc1ccc2c(c1)OCCO2)c1ccccc1F	50.3*	?	46.7*	-14.0%	-14.2%[11.4 µM]	-0.5%
COC(=O)[C@]12CCCCC=C1N(Cc1cccc3ccccc13)C(=O)[C@H](CC(=O)NCc1ccc(C)o1)C2	.	-7.0%	.	.	.	.
O=C1NC(=O)/C(=C/c2ccc(N3CCOCC3)o2)N1	-11.9	-10.0%	-1.4	3.2%	11.2µM*	?
c1ccc(N2CCN(c3cnc4ccccc4n3)CC2)cc1	145.6*	-2.0%	62.0*	2.6%	-20.5%	-10.4%
COc1cccc(/C=C/C2=CC(C)(C)NC(=S)N2)c1	42.7	-4.1%	2.0	-4.3%	.	3.1%
O=C(O)/C=C/c1cc(F)c(S(=O)(=O)N2CCN(S(=O)(=O)c3ccc4c(c3)OCCO4)CC2)cc1F	-5.2	.	-2.5	.	.	.
S=c1nn[nH]c2ccccc12	.	1.2%	.	.	.	.
Cc1ccc(S(=O)(=O)Nc2cccc(-c3cn4ccsc4n3)c2)cc1	-3.6	1.0%	9.6*	-0.5%	5.9%	0.6%
COc1ccc(-c2noc(C3CCCN(C(=O)CCc4ccccc4)C3)n2)cc1 (stereo not drawn)	22.6	-0.7%	14.5*	2.9%	1.9%	-0.6%
COCc1nc(-c2ccc(-c3ccc(C)cc3)nc2OC)no1	115.9*	-2.8%	33.0*	5.6%	-71.1%	-2.2%
Cc1cc(C)c(N2C(=O)CC(Sc3ccccc3N)C2=O)c(C)c1 (stereo not drawn)	.	-10.4%	.	.	.	.
CCN1C(=O)[C@H]2[C@@H](c3ccc(-c4cccc(Cl)c4)c(OC)c3)N[C@@](Cc3ccccc3)(C(=O)OC)[C@H]2C1=O	.	0.2%	.	.	28.2µM*	.
N#Cc1c(C#N)c(-c2ccccc2)n(-c2ccc(C(=O)O)cc2)c1N	2.2	-7.1%	-2.9	3.7%	0.5%	19.2%
Cc1cc(OCc2nc(-c3cccs3)no2)cc(C)c1Cl	41.7*	1.3%	37.4*	-2.5%	3.8%	-0.1%
COc1cccc(N2C(=O)C(CC(=O)Nc3cccc(F)c3)N(C(C)C)C2=O)c1 (stereo not drawn)	.	3.5%	.	.	-2.8%	.
COc1ccc(C(CNC(=O)c2ccc(S(=O)(=O)Nc3ccccc3OC)cc2)N2CCCC2)cc1 (stereo not drawn)	.	2.5%	.	.	.	.
Clc1ccc(-c2ccc(CNCc3ccccn3)o2)cc1	24.2*	5.5%	21.3*	-6.5%	?	?
CC(C)C[C@H]1CN([C@@H](Cc2ccccc2)CN2CCC[C@H]2CN2C(=O)C(=O)NC[C@@H]2Cc2ccc(O)cc2)C(=O)C(=O)N1CC1CCCCCC1	.	-1.2%	.	.	.	.
O=C(COC(=O)c1ccc(Cl)nc1)Nc1ccc(N2CCCCC2)cc1	.	2.5%	.	.	.	.
CC(=O)Nc1cccc(N(C)S(C)(=O)=O)c1	-1.7	?	-4.1	-8.4%	1.4%	5.3%
CN1C[C@@H]2[C@@H]3C(=O)N(C)C(=O)[C@@H]3[C@](C)(C1=O)N2C(=O)c1ccccc1	.	-1.6%	.	.	.	.
COc1ccc(NC(=O)CSC2=Nc3ccccc3C3=NC(CCC(=O)NCc4cccs4)C(=O)N23)cc1 (stereo not drawn)	.	-0.9%	.	.	-1.3%	.
COc1cc(C)ccc1OCc1cc(C(=O)NC2CCOCC2)no1	.	-4.8%	.	.	.	.
SMILES	Shiga inhibitor	Tb PYK inh	CHX counter	LmPK inhibitor	Sm TGR block	Giardia FBPA inh
Cc1cccc2cc3c(N)c(C(=O)Nc4ccc(N5CCOCC5)cc4)sc3nc12	6.3	-6.8%	0.7	-0.3%	8.6%	-0.1%
COc1cccc2c1OCC(C(=O)Nc1nccs1)=C2	107.8*	1.0%	40.7*	-1.1%	-15.0%	5.9%
O=C(/C=C/c1ccccc1)NC(=S)Nc1ccc(N2CCOCC2)cc1	9.6	-3.5%	-2.2	3.5%	-7.4%	-3.5%
COCCN(C(=O)CCC(=O)Nc1ccccn1)C(C(=O)NC(C)C)c1ccc(C)cc1 (stereo not drawn)	-16.2	-4.3%	-2.0	-0.8%	8.9%	8.4%
CCN1CCN(c2ccc(NC(=O)c3ccc(Cl)c(N4CCCC4=O)c3)cc2)CC1	2.8	-2.5%	-1.8	-0.1%	11.3%	5.2%
CC1CN(C(=O)CCNC(=O)c2ccc(Cl)cc2)CC(C)O1 (stereo not drawn)	-21.4	12.4%	-1.2	-2.0%	-6.4%	.
Cc1ccc(NC(=S)NNC(=O)c2ccco2)cc1	65.5*	-10.6%	30.7*	-2.9%	4.0%	0.4%
CCc1ccc(NC(=O)C(=O)N/N=C(\C)CC(=O)Nc2ccc(OC)cc2)cc1	20.9	2.4%	1.8	1.3%	44.7µM*	2.8%
O=C(Nc1cc(Cl)ccc1Cl)C1(c2cccs2)CCOCC1	.	-6.0%	.	.	17.1%	.
Nc1nc(SCC(=O)c2ccc(F)cc2)n[nH]1	-1.4	-2.8%	12.4	-2.7%	-9.8%	-1.1%
NC(=O)Nc1ccc2c(c1)OCCO2	102.7*	0.3%	51.7*	4.5%	-7.8%	0.1%
O=C(NCCn1cccc1)c1cccc2ccccc12	-7.1	-21.0%	7.6	-0.5%	28.2µM*	5.6%
O=C(NC(N1CCOCC1)C(Cl)(Cl)Cl)c1ccc(Br)cc1 (stereo not drawn)	10.3	2.6%	12.9	-10.5%	?	-11.1%
CCN(C(=O)CN1C(=O)NC2(CCc3ccccc32)C1=O)C1CCCCC1 (stereo not drawn)	.	1.0%	.	.	-31.9%	.
COc1cc(NC(=O)c2cccnc2)c(OC)cc1NC(=O)c1ccc(Br)cc1	12.6	3.0%	-2.7	4.1%	-5.8%	-5.3%
Cc1cccc(OCCN2C(=O)c3ccccc3C2=O)c1	89.2*	1.2%	49.1*	-7.7%	8.4%	1.5%
CC(C)(C)OC(=O)N[C@@H](Cc1ccccc1)c1nnc(S(=O)(=O)Cc2ccccc2)o1	17.2	.	41.7	11.4%	0.631µM*	0.3%
CCCCc1cc2c(cn1)=C(OC(=O)c1cccs1)C(C)(OC(=O)CC)C(=O)C=2 (stereo not drawn)	.	.	.	2.9%[11.5 µM]	.	-2.2%[12.9 µM]
CC(C)(C)c1cc(C(=O)Nc2ccccc2)ccn1	20.5	-0.4%	25.0*	3.4%	-1.9%	0.4%
CCOc1ccc(CCN2C(=S)N([C@@H](CC(C)C)CN3CCC[C@@H]3CN3C(=S)NC[C@@H]3Cc3ccccc3)C[C@@H]2Cc2ccc(O)cc2)cc1	.	7.0%	.	.	.	.
CC(C)CCSc1nc(N)c(C#N)cc1C#N	10.7	-2.5%	33.2*	2.6%	-24.7%	-2.8%
O=C(Nc1cccs1)NC1CCCC1	95.1	-8.5%	25.3*	3.8%	-14.9%	12.0%
CCOc1cc(NC(=S)Nc2ccccc2)c(OCC)cc1NC(=O)c1ccc(OC)cc1	10.2	2.4%	20.9*	-5.5%	16.3%	-21.8%
